Holding throughout (test): NCI-60 one-dose screen, 48 h (100 = growth as untreated, 0 = no growth, -100 = all killed)
One assay has as its system NCI-H23 lung. The settings on record: 10 µM unless noted.
The next assay deals with NCI-H226 lung. The settings on record: 10 µM unless noted.
Another assay has as its system NCI-H322M lung. The settings on record: 10 µM unless noted.
For another assay, the system named is HOP-62 NSCLC. The settings on record: 10 µM unless noted.
In the next assay the test system is NCI-H460 lung. The settings on record: 10 µM unless noted.
Another assay relates to HOP-92 NSCLC. The settings on record: 10 µM.
Another assay deals with A549/ATCC NSCLC. The conditions noted are these: 10 µM unless noted.
For the next assay, the system named is 786-0 renal. The settings on record: 10 µM unless noted.
Another assay relates to COLO 205 colon. The conditions noted are these: 10 µM unless noted.
The test system of another assay is DU-145 prostate. The settings on record: 10 µM unless noted.
The next assay concerns K-562 leukemia. The settings on record: 10 µM unless noted.
The next assay deals with MALME-3M melanoma. The conditions noted are these: 10 µM unless noted.
The next assay has as its system MDA-MB-231 breast. The settings on record: 10 µM unless noted.
The subject of the next assay is RXF 393 renal. The conditions noted are these: 10 µM unless noted.
A further assay deals with SF-268 CNS. The settings on record: 10 µM unless noted.
The subject of a further assay is SF-295 CNS. The conditions noted are these: 10 µM unless noted.
Another assay deals with SF-539 CNS. The settings on record: 10 µM unless noted.
Another assay relates to UACC-257 melanoma. The settings on record: 10 µM unless noted.
The subject of the next assay is M14 melanoma. The settings on record: 10 µM unless noted.
Another assay relates to NCI-H522 lung. The settings on record: 10 µM unless noted.

About 83,000 compounds went through this panel and 20% of them were active in at least one assay; those are over-represented in the sample as a whole.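 Growth was measured after 48 h exposure to one concentration of compound in 96-well plates. Values under 10 count as active.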 Values without a mark were called inactive. Activity calls are given as the source filed them.

For the molecule `CNC(=O)c1cc(-n2ccc3cc(NC(=O)Nc4ccc(N5CCOCC5)c(C(F)(F)F)c4)ccc32)ccn1`, the growth in the assay on NCI-H23 lung was 50.4%; with NCI-H226 lung it was 73.6%; in the assay with NCI-H322M lung it was 75.5%; with HOP-62 NSCLC, 55.7%; in the assay on NCI-H460 lung, 34.3%; with HOP-92 NSCLC it was 56%. For the same molecule, the growth in the assay with A549/ATCC NSCLC was 36.4%; in the assay with 786-0 renal, 13.6%; with COLO 205 colon it was 26.4%; in the assay on DU-145 prostate, 54.9%; in the assay with K-562 leukemia it was 4.09% (active); with MALME-3M melanoma, 82%. The growth was 45.4% in the assay with MDA-MB-231 breast; -27.5% (active) in the assay on RXF 393 renal; 72.6% in the assay on SF-268 CNS; 12.3% with SF-295 CNS; 23.3% with SF-539 CNS; 56.8% in the assay on UACC-257 melanoma. Also, the growth in the assay with M14 melanoma was 23.6%.
Turning to `CC1(C)[C@@H](O)CC[C@]2(C)[C@H]3CC[C@@H]4[C@H]5[C@H](C(=O)/C=C\c6ccncc6)CC[C@]5(O)CC[C@@]4(C)[C@]3(C)CC[C@@H]12`, the growth in the assay with NCI-H23 lung is 49.2%; in the assay with NCI-H226 lung, 27.8%; in the assay on NCI-H322M lung it was 93.4%; with HOP-62 NSCLC, 89.9%; in the assay with NCI-H460 lung, 62.9%; in the assay with HOP-92 NSCLC, 91.9%. In addition, the growth in the assay with A549/ATCC NSCLC was 71.5%; in the assay with 786-0 renal, 35.3%; with COLO 205 colon, 91%; with DU-145 prostate, 38%; with K-562 leukemia, 9.43% (active); with MALME-3M melanoma it was 94.3%. Besides, the growth was -8.43% (active) with MDA-MB-231 breast; -13.7% (active) in the assay with RXF 393 renal; 50.2% with SF-268 CNS; 93.3% with SF-295 CNS; 37.9% with SF-539 CNS; 72.8% in the assay with UACC-257 melanoma. Besides, the growth in the assay on M14 melanoma was 67.4%.
With `CN1CCN(Cc2ccc(NC(=O)c3cncc(C#Cc4cnc5ccc(OCC(C)(C)O)nn45)c3)cc2C(F)(F)F)CC1`, the growth was -58.4% (active) in the assay with NCI-H23 lung; -64.1% (active) with NCI-H226 lung; -22.5% (active) in the assay with NCI-H322M lung; -9.7% (active) in the assay on HOP-62 NSCLC; -73.9% (active) with NCI-H460 lung; -18.6% (active) in the assay on HOP-92 NSCLC. Besides, the growth was -35.3% (active) in the assay on NCI-H522 lung; -45.3% (active) in the assay on A549/ATCC NSCLC; -62.3% (active) with 786-0 renal; -36.8% (active) in the assay with DU-145 prostate; 8.57% (active) in the assay on K-562 leukemia; -67.6% (active) in the assay on MALME-3M melanoma. Besides, the growth with MDA-MB-231 breast is -11.1% (active); in the assay with SF-268 CNS it was -50.4% (active); in the assay on SF-295 CNS, -2.58% (active); in the assay on SF-539 CNS, -83.1% (active); in the assay with UACC-257 melanoma, -16.8% (active).
For `O=C(Nc1ccc2c(ccn2Cc2ccccn2)c1)c1ccnnc1`, the growth with NCI-H23 lung is 94.6%; with NCI-H226 lung it was 87.3%; with NCI-H322M lung, 98.5%; with HOP-62 NSCLC it was 76.4%; in the assay with NCI-H460 lung, 104%; in the assay with HOP-92 NSCLC it was 87.6%. The growth with A549/ATCC NSCLC is 91.4%; in the assay on 786-0 renal, 86%; with COLO 205 colon, 110%; with DU-145 prostate, 89.1%; in the assay on K-562 leukemia, 99.6%; with MALME-3M melanoma it was 103%. The growth in the assay with MDA-MB-231 breast was 71.1%; in the assay with RXF 393 renal, 59.3%; with SF-268 CNS, 81.9%; in the assay on SF-295 CNS, 94.7%; with SF-539 CNS, 97.7%; in the assay with UACC-257 melanoma it was 106%. Also, the growth in the assay with M14 melanoma was 99.7%.
For the molecule `CCCn1cnc2c(c1=N)C(c1ccc(F)cc1)c1sc3c(C)cccc3c1O2` (stereo unspecified), the growth with NCI-H23 lung was 25.7%; with NCI-H226 lung, 8.74% (active); with NCI-H322M lung it was 49.9%; in the assay with HOP-62 NSCLC, 32%; with NCI-H460 lung, 8.38% (active); in the assay with HOP-92 NSCLC it was 33.5%. For the same molecule, the growth in the assay with A549/ATCC NSCLC was 35.6%; with 786-0 renal, 23.5%; with COLO 205 colon, 52.2%; with DU-145 prostate, 27.5%; in the assay on K-562 leukemia, 5.29% (active); with MALME-3M melanoma it was 47.1%. In addition, the growth was 53% with MDA-MB-231 breast; -39% (active) in the assay on RXF 393 renal; 53.8% in the assay with SF-268 CNS; -0.689% (active) in the assay with SF-295 CNS; -27.1% (active) with SF-539 CNS; 70.8% in the assay on UACC-257 melanoma. Also, in the assay on M14 melanoma, the growth was 9.53% (active).
For `CC(=O)Nc1cccc(Nc2nc(N[C@H](C)c3ccccc3)c3ccccc3n2)c1`, the growth in the assay with NCI-H23 lung was 52.3%; with NCI-H226 lung it was 82.6%; with NCI-H322M lung it was 90.3%; with HOP-62 NSCLC, 72.6%; with NCI-H460 lung it was 41.2%; with HOP-92 NSCLC it was 22%. The growth with A549/ATCC NSCLC is 40.7%; in the assay on 786-0 renal it was 54.9%; in the assay on COLO 205 colon it was 44.1%; in the assay with DU-145 prostate it was 65%; in the assay on K-562 leukemia it was 5.94% (active); with MALME-3M melanoma, 71.3%. Moreover, the growth in the assay with MDA-MB-231 breast is 57.8%; in the assay with RXF 393 renal it was -5.79% (active); with SF-268 CNS it was 62.9%; in the assay with SF-295 CNS, 42.3%; with SF-539 CNS it was 73.9%; in the assay on UACC-257 melanoma, 58.6%.
Consider `O=C(NNc1nc2cc(F)ccc2n2c(CO)ccc12)c1cnccn1`, for which the growth is 22.8% in the assay with NCI-H23 lung; 16.3% in the assay on NCI-H226 lung; 22.7% in the assay on NCI-H322M lung; 5.67% (active) in the assay with HOP-62 NSCLC; 2.22% (active) in the assay on NCI-H460 lung; 11.9% with HOP-92 NSCLC. The growth in the assay on NCI-H522 lung is 2.58% (active); with A549/ATCC NSCLC it was 13.6%; with 786-0 renal, 17.4%; with DU-145 prostate it was 22.7%; in the assay with K-562 leukemia, 8.85% (active); in the assay with MALME-3M melanoma, 10.5%. Also, the growth in the assay with MDA-MB-231 breast is 35.9%; in the assay on SF-268 CNS, 20.3%; in the assay on SF-295 CNS, 3.48% (active); with SF-539 CNS it was 3.67% (active); in the assay on UACC-257 melanoma, -1.53% (active).
Take `COC(=O)/C=C/c1c(C2(C)NC(=O)c3ccccc3N2)c(=O)oc2ccc(Cl)cc12` (stereo unspecified): the growth with NCI-H23 lung was 96.3%; with NCI-H226 lung it was 88.1%; with NCI-H322M lung it was 95.1%; with HOP-62 NSCLC it was 92.7%; in the assay with NCI-H460 lung, 96.3%; in the assay with HOP-92 NSCLC, 88.9%. The growth is 68.3% in the assay on NCI-H522 lung; 95.2% with A549/ATCC NSCLC; 96.3% in the assay with 786-0 renal; 102% in the assay with DU-145 prostate; 105% in the assay on K-562 leukemia; 88.3% in the assay on MALME-3M melanoma. The growth is 89.2% with MDA-MB-231 breast; 69.5% in the assay on RXF 393 renal; 92.9% in the assay with SF-268 CNS; 95.3% in the assay on SF-295 CNS; 95.8% in the assay with SF-539 CNS; 98% with UACC-257 melanoma.

Source of the values: PubChem BioAssay (NCI).
